Usually inhibition stands for the drop in the measured response relative to a control, in per cent.

The campaign covered roughly 190,000 compounds. About 810 (0.43%) were called active. Only a selection was taken, and actives are over-represented in it overall. Values without a mark were called inactive. Rule as the data show it: active = inhibition above about 50%; inactive = the rest.

In PubChem BioAssay AID1209 (Sanford-Burnham Center for Chemical Genomics, 2008) one finds inhibition data, which are given here for 103 compounds.

Mannose-6-phosphate isomerase (Homo sapiens), sequence (P34949 whole entry, looked up): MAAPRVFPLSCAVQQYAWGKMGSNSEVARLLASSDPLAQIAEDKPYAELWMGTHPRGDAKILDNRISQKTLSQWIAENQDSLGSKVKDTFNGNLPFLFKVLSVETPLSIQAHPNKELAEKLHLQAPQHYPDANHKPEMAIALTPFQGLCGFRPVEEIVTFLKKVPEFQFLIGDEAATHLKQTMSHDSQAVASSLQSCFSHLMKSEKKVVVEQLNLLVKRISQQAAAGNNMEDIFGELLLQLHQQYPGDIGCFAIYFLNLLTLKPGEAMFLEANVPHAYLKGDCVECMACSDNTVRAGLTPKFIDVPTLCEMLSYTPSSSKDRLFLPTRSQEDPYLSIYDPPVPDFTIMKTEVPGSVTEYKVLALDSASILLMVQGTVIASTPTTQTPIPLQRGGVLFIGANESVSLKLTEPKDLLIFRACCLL

This test concerns the target Mannose-6-phosphate isomerase (Homo sapiens) (UniProt P34949). Kind of test: MPI enzyme activity inhibition – biochemical, fluorescence intensity, coupled assay, primary screen (AID 1209).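 Also: plate controls were DMSO vehicle for no effect and wells lacking substrate for full effect.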 As to conditions: purified PMI enzyme, at 20 µM, active compounds read high.
For `O=C(C1CCN(S(=O)(=O)c2cccc3nsnc23)CC1)N1CCn2c1nc1ccccc12`, the inhibition is 8.5%.

`O=C1CCC/C1=C/Nc1ccc2c(c1)OCO2`: the inhibition was 26.9%.

Regarding `CCC1(C)Cc2[nH]c(=O)c(C#N)cc2CO1` (stereo not drawn), the inhibition was 2.9%.

With `COc1cc(/C=N/N=C(/N)c2nonc2N)cc(Br)c1OCc1cccc(C)c1`, the inhibition is 16.3%.

Turning to `COCC(C)NC(=O)NC1(C(F)(F)F)Oc2ccc(Cl)cc2O1` (stereo not drawn), the inhibition is 22.8%.

Regarding `CCN(CC(=O)NCCc1ccc(S(N)(=O)=O)cc1)Cc1nc2cc(OC)c(OC)cc2c(=O)[nH]1`, the inhibition is -4.3%.

Turning to `COc1cccc(C=Nc2cc(C)on2)c1O`, the inhibition was 13.5%.

For `COC(=O)c1ccc(C(=O)OC)c(NC(=O)COC(=O)c2ccc(OC)c(OC)c2OC)c1`, the inhibition is 7.2%.

Take `COCCN=c1scc(-c2ccco2)n1/N=C/c1ccc(O)c(O)c1O`: the inhibition was 69.7% (active).

Consider `Cc1ccc(C(=O)CC2(O)C(=O)N(C)c3ccccc32)s1` (stereo not drawn), for which the inhibition was 8.1%.

Regarding `NC(=S)Nn1c(CCC(=O)O)ccc1-c1ccccc1`, the inhibition is 14.4%.

Regarding `O=C(c1ccc(F)cc1)c1c[nH]c(C(=O)NCCCN2CCOCC2)c1`, the inhibition is 4.5%.

With `COc1cc(/C=c2\sc3nc(=O)c(-c4ccccc4)nn3c2=O)ccc1OCCC(C)C`, the inhibition is -1.8%.

Consider `CCOC(=O)C(C)n1cnc2c(nnn2-c2ccc(OC)cc2)c1=O` (stereo not drawn), for which the inhibition is -2.7%.

For the compound `CCOc1ccc(NC(=NCc2ccc3c(c2)OCO3)SC2CC(=O)N(c3ccccc3)C2=O)cc1` (stereo not drawn), the inhibition is -4.2%.

With `Cc1ccc(NC(=S)NNC(=O)Cn2nc(C(F)F)cc2C(F)F)cc1`, the inhibition was -10%.

Regarding `Cc1noc(C(=O)Nc2c(C)n(C)n(-c3ccccc3)c2=O)c1Cl`, the inhibition is -5.9%.

With `CCC(C)(C)n1nnnc1C(c1ccc(O)cc1)N1CCc2ccccc2C1` (stereo not drawn), the inhibition was 12.2%.

For `CC(C)CC(=O)N1CCN(Cc2ccc3c(c2)OCO3)CC1`, the inhibition is 3.6%.

As to `O=C(Nc1ccc(N=Nc2ccccc2)cc1)c1ccccc1Cl`, the inhibition was 2.6%.

Take `CC(=O)N1C(=O)c2cccc3cccc(c23)C(=O)N1C(C)=O`: the inhibition was 9.5%.

As to `Cn1c(=O)n(C)c2cc(S(=O)(=O)Nc3cc(Cl)ccc3O)ccc21`, the inhibition is 9.8%.

In the case of `COc1ccc(C(=O)C[N+]2(C)CCOCC2)cc1`, the inhibition is 81.3% (active).

On to `N/C(COc1ncn(-c2ccccc2)n1)=N\S(=O)(=O)c1ccc(Cl)cc1Cl`, for which the inhibition is 9.1%.

As for `Cc1ccccc1C(=O)Nc1sc(C)c(C)c1C(=O)c1ccccc1`, the inhibition is 13.9%.

As to `COc1ccccc1N1CCN(C(=O)C2CCN(S(=O)(=O)N3CCOCC3)CC2)CC1`, the inhibition is -6.6%.

For the compound `CCOC(=O)Cc1csc(-n2sc3ccccc3c2=O)n1`, the inhibition was 98.9% (active).

`COc1ccc(-c2csc(Nc3ccc(C)cn3)n2)cc1`: the inhibition was -1.5%.

Regarding `COc1ccc(OC)c2c(C)cc(NCCN3CCOCC3)nc12`, the inhibition is 11.7%.

For `Nc1ccc2nc[nH]c2c1`, the inhibition is -17.5%.

`Cc1ncc(C[n+]2csc(CCOC(=O)CC34CC5CC(CC(C5)C3)C4)c2C)c(N)n1`: the inhibition is -0.1%.

Consider `COc1ccc2sc(C)[n+](C)c2c1`, for which the inhibition is 84.3% (active).

Turning to `O=C(COc1ccccc1O)N1CCN(C(=O)c2ccco2)CC1`, the inhibition is 4%.

On to `Oc1oc(C=Nc2ccc(F)cc2F)c2ccccc12`, for which the inhibition is -80.8%.

`COc1nc(N2CCCCCC2)nc(N2CCCCCC2)n1`: the inhibition was 2.3%.

Regarding `CC(=O)c1cc2cc(O)ccc2o1`, the inhibition was 3.2%.

For `COCCCNC(=S)N/N=C/c1ccc(N(C)C)cc1`, the inhibition is 1%.

For `CCCCNc1cc(NC(C)=O)cc2cc(OC)c(OC)cc12`, the inhibition is 53.3% (active).

In the case of `Oc1cccc(C=NCc2ccccc2)c1O`, the inhibition is 49.6%.

In the case of `CNS(=O)(=O)c1cnccc1N1CCN(C)CC1`, the inhibition was 9.4%.

With `O=c1[nH]c(=S)[nH]c2[nH]c(=S)[nH]c12`, the inhibition is 67.9% (active).

For the compound `COCCN(C(=O)Cn1nnc2ccccc21)C(C(=O)NC1CCCC1)c1ccc(OC)cc1OC` (stereo not drawn), the inhibition is -10.6%.

`COc1cc(OC)c(Cl)cc1N`: the inhibition was 9.7%.

`O=c1c2ccccc2sn1-c1nccs1`: the inhibition is 107% (active).

Consider `CCOC(=O)Cc1csc(NC(=O)CSc2nnc(-c3ccc(F)cc3)o2)n1`, for which the inhibition was -5.5%.

`COc1ccc(/C=N/NC(=O)c2ccc(N)cc2)cc1Cn1cc([N+](=O)[O-])cn1`: the inhibition is 2.9%.

In the case of `Cc1cc(C)nc(NC(=O)c2csnn2)c1`, the inhibition was -0.9%.

As to `Oc1ccc(/C=N/NC(=S)NCCN2CCOCC2)c(O)c1`, the inhibition is -8.8%.

For the compound `O=C1CCCN2N=C(SCC(=O)Nc3nccs3)SC2=N1`, the inhibition was -3.6%.

As to `O=C(Nc1ccc(N=Nc2ccccc2)cc1)c1ccc(Cl)cc1Cl`, the inhibition is 57.5% (active).

As for `O=C(/C=C/c1ccco1)N1CCN(S(=O)(=O)/C=C/c2ccccc2)CC1`, the inhibition was -3.5%.

For the compound `Cc1cc(NC(=O)CSc2ncnc3ccccc23)no1`, the inhibition is 15.8%.

For the compound `CCn1c2ccccc2c2nc3ccccc3nc21`, the inhibition is 4.5%.

With `C=CCc1ccccc1OCCOc1ccc([N+](=O)[O-])cc1/C=N/NC(N)=O`, the inhibition was 3.8%.

For `O=C(NCc1ccc(F)cc1)C(c1cccs1)N(C(=O)c1csnn1)C1CC1` (stereo not drawn), the inhibition was 0.7%.

On to `Cc1ccc(S(=O)(=O)N(C)C)cc1NC(=S)Nc1ccc2[nH]c(=O)[nH]c2c1`, for which the inhibition was 44.5%.

For `O=C(CC1CCCCC1)OCn1nnc2ccccc2c1=O`, the inhibition was -0.7%.

As for `CN1/C(=C/c2cc[n+](C)c3ccccc23)C=Cc2ccccc21`, the inhibition was 70.7% (active).

As for `CCOC(=O)C1=C(C)Nc2ccccc2N=C1NC(=O)/C=C/c1ccc(OC)cc1OC`, the inhibition was 19.3%.

`CCOC(=O)c1c(C)oc2c1c(C=NCc1ccccn1)c(O)c1ccccc12`: the inhibition is 62.5% (active).

Turning to `O=C(NCc1ccco1)c1cccc(Nc2nc3ccc(Br)cc3[nH]2)c1`, the inhibition was 22%.

With `Cc1ccc(C)c(NC2=CC(=O)CC(C)(C)C2)c1C#N`, the inhibition is -12%.

For `NC(=O)N/N=C/c1ccccc1OCC(=O)NCc1ccccc1`, the inhibition is 1.8%.

Consider `COc1ccc(NC(=S)Nc2ccc3nccnc3c2)cc1`, for which the inhibition was 83.8% (active).

On to `Cc1cccc(-n2c(=O)c3c4c(sc3n3c(=S)[nH]nc23)CCC4)c1`, for which the inhibition is -0.7%.

On to `Cc1cc(=O)n2cccc(O)c2n1`, for which the inhibition is 71% (active).

Take `COc1ccc(S(=O)(=O)N2CCC(C(=O)NCc3ccccn3)CC2)cc1Cl`: the inhibition was 16.7%.

On to `CCN1C(=O)C2(C(C#N)=C(N)Oc3cc(C)oc(=O)c32)c2ccccc21` (stereo not drawn), for which the inhibition is 5.6%.

`Cc1cccc(NC(=O)CSc2nnc(-c3n[nH]c4ccccc34)o2)c1`: the inhibition was 17.6%.

With `O=C(CSc1nnc(-c2ccc(OC(F)F)cc2)o1)N1CCOCC1`, the inhibition is -4.5%.

Consider `O=C(NC(NC(=O)c1ccccc1)C(=O)c1ccccc1)c1ccccc1`, for which the inhibition is 109% (active).

As for `CC(C)Nc1nc(NC(C)C)nc(N(C)C#N)n1`, the inhibition was 3.3%.

With `C=CCn1c(SCc2ccccc2)nnc1-c1cccnc1`, the inhibition is 1.3%.

For the compound `c1ccc2[nH]c(N3CCOCC3)nc2c1`, the inhibition was -5%.

Take `CCOC(=O)N1CCN(c2nc(C)cc(C(F)(F)F)n2)CC1`: the inhibition is 15.5%.

Turning to `Cc1oc2cc(O)ccc2c(=O)c1-c1cnn(-c2ccccc2)c1`, the inhibition was -5.2%.

Take `Cc1nc(N2CCCCC2)c(C#N)c(C)c1[N+](=O)[O-]`: the inhibition is 1.3%.

On to `O=C(COC(=O)CCOc1ccccc1)Nc1ncc(Cl)cc1Cl`, for which the inhibition was -1%.

In the case of `C=CCNc1ccc(F)c(F)c1N1CCCCCC1=O`, the inhibition was 4.8%.

Regarding `COc1ccc(CNC(=O)C(c2ccco2)N(C(=O)CNS(=O)(=O)c2ccccc2)c2ccccc2C)cc1` (stereo not drawn), the inhibition was 14%.

Consider `Cc1sc(NC(=O)c2ccccc2)c(C(=O)c2ccccc2)c1C`, for which the inhibition was 57.2% (active).

Turning to `CC(C)c1ccc(C2CC(=O)N3CN(Cc4ccco4)CSC3=C2C#N)cc1` (stereo not drawn), the inhibition was 52.6% (active).

As for `CCOC(=O)N1CCN(C(=O)c2ccc(S(=O)(=O)NCc3ccco3)cc2)CC1`, the inhibition is -4.2%.

`Cc1ccc(C)c(C(=O)NC2CC(C)(C)NC(C)(C)C2)c1`: the inhibition was 2.7%.

Consider `Cc1ccc(NC(=S)Nn2cnnc2)cc1`, for which the inhibition is 61.8% (active).

For `CCC(NC(C)C)C(O)c1ccc(O)c(O)c1` (stereo not drawn), the inhibition was 57.9% (active).

In the case of `CCOC(=O)CSc1nc2ccc(S(=O)(=O)N3CCOCC3)cc2[nH]1`, the inhibition was -11.2%.

For `O=C1CCC([N+](=O)[O-])C(c2cccc3ccccc23)N1` (stereo not drawn), the inhibition was 101% (active).

Take `COc1ccc(-c2csc(Nc3ccc(C)cn3)n2)cc1OC`: the inhibition was 7.7%.

For `CCOc1ccc(CNc2ccc(CNc3ncn[nH]3)cc2)cc1`, the inhibition was 9.7%.

With `CCC(=O)NC(=S)Nc1ccc(NC(=O)COc2ccc(Cl)cc2Cl)cc1`, the inhibition is 5.1%.

On to `Cc1ccc(S(=O)(=O)Nc2cnc3ccccc3c2)cc1`, for which the inhibition was 3.8%.

`Cc1ccc(-n2c(O)c(C=NC3CCS(=O)(=O)C3)c3ccccc3c2=O)cc1` (stereo not drawn): the inhibition was 5.7%.

Regarding `COc1cc2c(cc1O)CC[C@@H]1[C@@H]2CC[C@]2(C)[C@@H](O)CC[C@@H]12`, the inhibition was 1.7%.

For the compound `CCN(CC#CCC(O)(c1ccccc1)C1CCCC1)C(C)C` (stereo not drawn), the inhibition was 7.4%.

Take `c1ccc(CC2CCN(Cc3nc(-c4ccccc4)no3)CC2)cc1`: the inhibition is 16.3%.

With `Cc1cccc(NCc2ccc(O)c3ncccc23)c1C`, the inhibition is 60.4% (active).

Turning to `Cc1ccc(-c2n[nH]c(=S)n2/N=C/c2ccncc2)cc1`, the inhibition is -12%.

On to `COC1=C(N)C(=O)c2nc(-c3nc(C(=O)O)c(C)c(-c4ccc(OC)c(OC)c4O)c3N)ccc2C1=O`, for which the inhibition is 56% (active).

For `CN=c1scc(C)n1/N=C/c1ccc(O)cc1`, the inhibition is 12.4%.

In the case of `CCCC(=O)OCCNc1cc(SCCC(=O)OC)c2nonc2c1[N+](=O)[O-]`, the inhibition was 81.2% (active).

Regarding `N=C1C=CC=C2C1=NC1(CCCCC1)N2O`, the inhibition is 72.2% (active).

As for `Oc1ccc(C2N=C(c3ccccc3)NC(c3ccccc3)=N2)cc1`, the inhibition is 3.9%.
